# A selection: hits, their analogues and other compounds. The true share with any hit is near 4.6%.
# Wee1 stabilizer: Wee1 degradation inhibitors, primary screen, cell-based, HeLa, Wee1K328M-luciferase, luminescence | HeLa Luc-Wee1K328M stability; 100% = proteasome inhibitor MG132 effect | reporter increase, % at 5 µM | 1.2% of 220,000 active;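 active = activation above the mean of all tested compounds plus 3 SD, set per screening run, cut at about 8.8% in these data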;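 also: cells exposed to compound for 20 h before luminescence read; 0% = DMSO alone and 100% = MG132 at 30 µM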
# Target sequence (P30291 whole entry K328M): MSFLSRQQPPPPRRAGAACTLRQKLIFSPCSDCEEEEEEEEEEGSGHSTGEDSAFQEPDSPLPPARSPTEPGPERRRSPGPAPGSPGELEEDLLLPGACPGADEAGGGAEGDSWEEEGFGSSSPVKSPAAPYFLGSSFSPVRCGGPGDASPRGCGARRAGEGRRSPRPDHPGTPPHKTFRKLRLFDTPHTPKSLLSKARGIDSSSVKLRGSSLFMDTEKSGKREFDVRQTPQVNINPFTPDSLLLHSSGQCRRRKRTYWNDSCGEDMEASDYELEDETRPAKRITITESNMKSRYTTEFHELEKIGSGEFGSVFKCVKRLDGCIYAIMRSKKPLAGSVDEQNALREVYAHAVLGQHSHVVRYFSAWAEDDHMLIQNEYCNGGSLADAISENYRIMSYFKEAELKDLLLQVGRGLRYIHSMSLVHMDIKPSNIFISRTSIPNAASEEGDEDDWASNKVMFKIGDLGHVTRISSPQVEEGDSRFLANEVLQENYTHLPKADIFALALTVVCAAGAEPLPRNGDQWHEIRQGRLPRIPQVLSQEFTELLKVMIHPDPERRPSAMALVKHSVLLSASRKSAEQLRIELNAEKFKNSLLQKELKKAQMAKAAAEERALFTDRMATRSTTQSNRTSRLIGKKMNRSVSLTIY
# hgDAF12 agonist: H. glycines DAF-12 receptor agonists, primary screen, cell-based, luminescence, HEK293, GAL4 fusion, UAS-luciferase; HEK293 GAL4-hgDAF12 UAS-luciferase reporter, agonist luminescence; normalized to butyrate control; activation, % at 6.8 µM; 1.8% of 370,000 active;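 active = activation above a cutoff set at the mean of all screened compounds plus 3 SD, cut at about 10% in these data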;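 also: 0% = DMSO wells and 100% = sodium butyrate wells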
# DAX1 inh-1: DAX1 (NR0B1) inhibitors on StAR promoter, primary screen, cell-based, luminescence, SF-1 (NR5A1), full-length DAX-1 | HEK293T StAR-luciferase reporter, SF-1/DAX-1 repression relief | inhibition, % at 6.8 µM | 1.1% of 370,000 active | AID 652010, 2013;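 active = inhibition above the mean over all tested compounds plus 3 SD, cut at about 3.6% in these data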;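 also: 0% = DAX-1 cells with DMSO and 100% = cells lacking DAX-1 with DMSO; higher inhibition means more luminescence from relief of DAX-1 repression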
# hcDAF12 agonist: H. contortus DAF-12 nuclear receptor activators, primary screen, cell-based, luminescence, HEK293, lit1-tk-luc reporter. 1.4% of 370,000 active. AID 652067, 2013. activation, % at 6.8 µM. HEK293 hcDAF-12 lit1-tk-luc reporter; 0% DMSO, 100% Δ7-dafachronic acid;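 active = activation above the mean of all tested compounds plus 3 SD, cut at about 5.5% in these data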;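 also: 100% = response to 3 µM Δ7-dafachronic acid high control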
# ssDAF12 agonist: S. stercoralis DAF-12 nuclear receptor activators, primary screen, cell-based, luminescence, HEK293, GRIP1 co-expression, lit1-tk-luc; HEK293 ssDAF-12/GRIP1 lit1-tk-luc reporter; % of 3 µM dafachronic acid response; AID 652126, 2013; 1% of 370,000 active; Nuclear hormone receptor DAF-12 (Strongyloides stercoralis); activation, % at 6.8 µM;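 active = activation above the mean over all tested compounds plus 3 SD, cut at about 0.9% in these data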;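 also: 0% = DMSO-only wells and 100% = 3 µM delta7-dafachronic acid wells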
# DAX1 inh-2: DAX1 (NR0B1) inhibitors, primary screen, cell-based, HEK293, Gal4-DAX1, luciferase luminescence; HEK293 Gal4-DAX1 luciferase reporter; AID 504766, 2011; Nuclear receptor subfamily 0 group B member 1 (Homo sapiens), P51843; 0.99% of 340,000 active; inhibition, % at 6.75 µM;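 active = inhibition above the mean over all tested compounds plus 3 SD, cut at about 4.2% in these data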;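 also: 0% = DAX1-transfected cells with DMSO and 100% = empty-vector control cells with DMSO; inhibition shows as a rise in luminescence from relieved DAX1 repression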
# LXR ag: LXR agonists, Gal4 luciferase reporter, confirmation, counter-screen for hcDAF-12 agonist project, cell-based, luminescence, HEK293, H. contortus campaign | shares compounds with hcDAF12 agonist | HEK293 Gal4-LXR tk-luc reporter, 24 h; normalized: DMSO 0%, positive control 100% | activation, % at 6.8 µM | 3,400 tested, under 10 active | AID 743027, 2013;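 active = mean percent activation of the reporter above a cutoff set as the average over tested compounds plus their standard deviation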
# hcDAF12 ag: H. contortus DAF-12 receptor agonists, confirmation, cell-based, luminescence, HEK293, lit1-tk-luc, triplicate | shares compounds with hcDAF12 agonist | HEK293 hcDAF-12 lit1-tk-luc reporter; % of Δ7-dafachronic acid response | activation, % at 6.8 µM | 61% of 3,400 active | AID 743032, 2013;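 active = mean activation across triplicate tests above the threshold derived from the earlier primary screen, cut at about 5.5% in these data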;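 also: 0% = DMSO only wells and 100% = 3 µM Δ7-dafachronic acid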
# The depositor's hits bear a star; · = not tested or not shown.
SMILES,Wee1 stabilizer,hgDAF12 agonist,DAX1 inh-1,hcDAF12 agonist,ssDAF12 agonist,DAX1 inh-2,LXR ag,hcDAF12 ag
Cc1ccc(NC(=O)CN2C(=O)NC3(CCCCCC3)C2=O)cc1Cl,·,-4,-2,-1,-1,0,·,·
O=C(NCCN1CCc2ccccc2C1)C1CCN(S(=O)(=O)N2CCC3(CC2)OCCO3)CC1,-2,1,0,7.5*,1,-2,0,1
COc1ccc(C(=O)C(=NNc2ccccc2)c2ccc(OC)cc2)cc1,·,-3,-4,-1,-1,-2,·,·
O=C1c2ccccc2CCC12N=NCC2c1ccc(Cl)cc1 (centres undefined),1,4,1,7.4*,0,-3,0,5
Cc1c(NC(=O)/C(C#N)=C/c2ccccc2)c(=O)n(-c2ccccc2)n1C,0,0,0,0,-1,-1,·,·
COc1ccc2nc(-c3ccc(F)cc3)sc2c1,·,11*,3,9.3*,1.0*,-2,1,6.7*
CN(c1ccccc1)c1ccc(/C=N/N2CCOCC2)cc1,4,11*,2,7.0*,-1,5.8*,1,5.9*
O=C(OCC(=O)N1CCc2ccccc21)c1ccc([N+](=O)[O-])o1,·,2,-1,2,0,1,·,·
COc1ccccc1Cc1nc(-c2ccc(Br)o2)no1,-2,4,3,8.1*,1,-2,0,8.0*
COc1ccc(OC)c2nc3c(C(=O)NCCN(C)C)cccc3nc12,·,2,1,11*,0,1,0,9.2*
CCc1ccccc1NC(=O)CN(C)C(=O)COC(=O)c1c(Cl)cccc1Cl,·,-1,-2,-2,-1,1,·,·
Cc1ccc(OC(C)C(=O)Nc2ccc(F)cc2)c([N+](=O)[O-])n1 (centres undefined),·,1,0,-3,-1,1,·,·
Cc1c(Cc2ccccc2)c(=O)oc2c(C)c(OCC(=O)NCC3CCC(C(=O)O)CC3)ccc12 (centres undefined),·,2,1,7.3*,1,2,0,0
CCc1ccc(C(=O)Cn2ccsc2=N)cc1,·,20*,3,19*,2.1*,3,2,12*
Nc1ccc2nc(-c3ccccc3)sc2c1,-2,11*,2,9.7*,0,-3,2,7.1*
CCCNC(=O)C1(C)CCCN(C(=O)c2ccc(F)cc2Cl)C1 (centres undefined),·,1,0,-2,-1,·,·,·
N/C(=N\OC(=O)Cc1ccccc1)c1cccnc1,-1,5,-1,0,-2,0,·,·
COc1ccc(N2C(=O)C3CCCN3C2c2ccc(C)cc2)cc1 (centres undefined),-1,3,1,0,-1,3,·,·
COc1ccccc1-c1nc(SCc2ccccn2)n[nH]1,·,8,2,6.9*,1,4.9*,0,9.0*
O=C(CNC(c1ccccc1)c1ccccc1)Nc1c(F)cccc1F,0,-1,0,-2,-1,1,·,·
CCC(=O)N(CC)Cc1cc(=O)[nH]c2ccccc12,-2,5,1,6.8*,0,3,0,4
CCc1nc2ccc(C(=O)NCCCN3CCCC3=O)cn2c1N(CC)CCOC,·,-2,0,2,-1,·,·,·
CN1CCN(C(=O)Nc2ccccc2CC[N+](=O)[O-])CC1,-1,-1,1,13*,0,0,0,4
O=C(NNc1ccccc1Br)C(=O)n1ccc2ccccc21,5,1,0,7.6*,0,0,0,2
CCS(=O)(=O)N1CCN(Cc2c[nH]c3ccccc23)CC1,-1,9,1,7.4*,0,-1,0,3
SMILES,Wee1 stabilizer,hgDAF12 agonist,DAX1 inh-1,hcDAF12 agonist,ssDAF12 agonist,DAX1 inh-2,LXR ag,hcDAF12 ag
Cc1ccc(OC(=O)c2oc3ccc(F)cc3c2C)c(C)c1,-1,11*,0,8.1*,1,1,0,3
CC(Sc1nnc(C(C)Oc2ccc(F)cc2)o1)C(=O)NCc1ccc2c(c1)OCO2 (centres undefined),·,0,-1,-1,-2,-1,·,·
COc1ccccc1C(=O)Nc1cc(Cl)ccc1O,5,3,0,9.8*,0,0,0,5.8*
c1ccc(-n2c(SCc3cccc4ccccc34)nnc2-c2ccccn2)cc1,·,-2,-2,-4,-1,·,·,·
O=C(N/N=C/c1cccc2ccccc12)c1ccccc1Cl,·,2,0,-2,-1,0,·,·
N#CC1=C(N)C(C#N)(C#N)C2(C(=O)Nc3ccccc32)C2CCCC=C12 (centres undefined),-1,-1,1,6.8*,0,-2,0,1
Cc1cc(Cl)ccc1OCC(=O)NCCOC(=O)Nc1sc(=S)n(C)c1C,3,1,0,6.9*,0,-1,0,-1
CCN(CC)CCn1c2ccccc2c2nc3ccc([N+](=O)[O-])cc3cc21,0,4,1,9.0*,1.1*,·,1,6.8*
C[C@@H]1/C=C/CC(=O)N[C@H](c2ccc3ccccc3c2)[C@H](C)/C=C/CC(=O)N[C@@H]1c1ccc2ccccc2c1,·,0,-1,8.7*,-1,·,0,2
COc1ccc(-c2nnc(-c3ccc(C)cc3)o2)cc1,·,8,2,3,1,3,·,·
COc1cc2c(c(OC)c1)[C@H](/C=C/c1ccccc1)[C@@H]([C@H](O)CO)OC2,·,-1,1,-2,-1,·,·,·

# Source: PubChem
